Laboratory results published in the supplement of paper PMC4022240.
± gives the standard deviation.

Key:
Experiment in all cases: peptide microarray binding signal (635 nm), min-max normalized on array (fraction of array maximum); higher = stronger binding
[1] = biological target: T1, HaloTag-ATRX ADD domain (163-292)
T1 chain: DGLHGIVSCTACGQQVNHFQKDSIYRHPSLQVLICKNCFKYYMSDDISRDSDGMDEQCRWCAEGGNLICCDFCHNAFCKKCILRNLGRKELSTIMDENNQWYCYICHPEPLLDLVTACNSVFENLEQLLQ
In short: (§1)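 Within each library, mean intensities of triplicate spots were min-max scaled to give the binding signal. The spots were histone 13-mer peptide–cellulose conjugates on nitrocellulose with a Cy3 tracer, blocked overnight at 4°C. They were then probed for 1 h at 4°C using biotin-labelled HaloTag reader fusions (10 nM to 1 μM) with streptavidin-Alexa Fluor 647 or rabbit histone antibodies (1:10,000 to 1:2,000) with anti-rabbit Alexa 647, and scanned at 635 nm for signal and 532 nm for misprints on an Axon GenePix 4000B.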

[2] = biological target: HaloTag-ING2 PHD (mouse Ing2 200-280)
In short: as §1

[3] = biological target: anti-H3K4me3 antibody ab8580
In short: as §1

[4] = biological target: anti-H3K9me3 antibody ab8898
In short: as §1

[5] = peptide region: H3 1-13, peptide modifications: H3T3ph H3K9ac, binder concentration: 1:2,000 dilution
[6] = peptide region: H3 1-13, peptide modifications: H3T3ph H3K9ac, binder concentration: 1:10,000 dilution
[7] = peptide region: H3 5-17, binder concentration: 1:2,000 dilution
[8] = peptide region: H3 5-17, binder concentration: 1:10,000 dilution
[9] = peptide region: H3 1-13, peptide modifications: H3T6ph, binder concentration: 1:2,000 dilution
[10] = peptide region: H3 1-13, peptide modifications: H3T6ph, binder concentration: 1:10,000 dilution
[11] = peptide region: H3 1-13, peptide modifications: H3T6ph H3K9me1, binder concentration: 1:2,000 dilution
[12] = peptide region: H3 1-13, peptide modifications: H3T6ph H3K9me1, binder concentration: 1:10,000 dilution
[13] = peptide region: H3 1-13, peptide modifications: H3T3ph H3K9me2, binder concentration: 1:2,000 dilution
[14] = peptide region: H3 1-13, peptide modifications: H3T3ph H3K9me2, binder concentration: 1:10,000 dilution

B1: H3 1-13 A R Tph K Q T A R Kac S T G G (peptide)
chain: ARTKQTARKSTGG
For B1, the “peptide microarray binding signal” value ([1]; peptide region: H3 1-13, peptide modifications: H3T3ph H3K9ac, binder concentration: 50 nM) was 0.00881 ± 0.00025, the “peptide microarray binding signal” value ([1]; peptide region: H3 1-13, peptide modifications: H3T3ph H3K9ac, binder concentration: 500 nM) was 0.0147 ± 0.00088 and the “peptide microarray binding signal” value ([2]; peptide region: H3 1-13, peptide modifications: H3T3ph H3K9ac, binder concentration: 10 nM) was 0.0255 ± 0.0014. For the same binder, the “peptide microarray binding signal” value ([2]; peptide region: H3 1-13, peptide modifications: H3T3ph H3K9ac, binder concentration: 100 nM) was 0.04 ± 0.0064, the “peptide microarray binding signal” value [3, 5] was 0.0124 ± 0.0018 and the “peptide microarray binding signal” value [3, 6] was 0.00867 ± 0.00052. The “peptide microarray binding signal” value [4, 5] was 0.00523 ± 0.00022 and the “peptide microarray binding signal” value [4, 6] was 0.00363 ± 0.00025.

B2: H3 5-17 Q T A R K S T G G K A P R (peptide)
chain: QTARKSTGGKAPR
B2 was tested, and the “peptide microarray binding signal” value ([1]; peptide region: H3 5-17, binder concentration: 50 nM) was 0.00796 ± 0.00026, the “peptide microarray binding signal” value ([1]; peptide region: H3 5-17, binder concentration: 500 nM) was 0.00462 ± 0.00035 and the “peptide microarray binding signal” value ([2]; peptide region: H3 5-17, binder concentration: 10 nM) was 0.00376 ± 7.2e-05. The “peptide microarray binding signal” value ([2]; peptide region: H3 5-17, binder concentration: 100 nM) was 0.00489 ± 0.00045, the “peptide microarray binding signal” value [3, 7] was 0.000982 ± 8.5e-05 and the “peptide microarray binding signal” value [3, 8] was 0.00143 ± 0.00013. For the same binder, the “peptide microarray binding signal” value [4, 7] was 0.00242 ± 0.0011 and the “peptide microarray binding signal” value [4, 8] was 0.00265 ± 0.00021.

B3: H3 1-13 A R T K Q Tph A R K S T G G (peptide)
chain: ARTKQTARKSTGG
With B3 the “peptide microarray binding signal” value ([1]; peptide region: H3 1-13, peptide modifications: H3T6ph, binder concentration: 50 nM) was 0.004044 ± 1.6e-05, the “peptide microarray binding signal” value ([1]; peptide region: H3 1-13, peptide modifications: H3T6ph, binder concentration: 500 nM) was 0.009 ± 0.00047 and the “peptide microarray binding signal” value ([2]; peptide region: H3 1-13, peptide modifications: H3T6ph, binder concentration: 10 nM) was 0.0046 ± 0.00047. For the same binder, the “peptide microarray binding signal” value ([2]; peptide region: H3 1-13, peptide modifications: H3T6ph, binder concentration: 100 nM) was 0.0195 ± 0.002, the “peptide microarray binding signal” value [3, 9] was 0.000793 ± 7.5e-05 and the “peptide microarray binding signal” value [3, 10] was 0.000285 ± 3.1e-06. For the same binder, the “peptide microarray binding signal” value [4, 9] was 0.000755 ± 2.9e-05 and the “peptide microarray binding signal” value [4, 10] was 0.000288.

B4: H3 1-13 A R T K Q Tph A R Kme S T G G (peptide)
chain: ARTKQTARKSTGG
B4 was tested, and the “peptide microarray binding signal” value ([1]; peptide region: H3 1-13, peptide modifications: H3T6ph H3K9me1, binder concentration: 50 nM) was 0.00721 ± 0.00059, the “peptide microarray binding signal” value ([1]; peptide region: H3 1-13, peptide modifications: H3T6ph H3K9me1, binder concentration: 500 nM) was 0.0115 ± 0.00096 and the “peptide microarray binding signal” value ([2]; peptide region: H3 1-13, peptide modifications: H3T6ph H3K9me1, binder concentration: 10 nM) was 0.0206 ± 0.0028. For the same binder, the “peptide microarray binding signal” value ([2]; peptide region: H3 1-13, peptide modifications: H3T6ph H3K9me1, binder concentration: 100 nM) was 0.0319 ± 0.0032, the “peptide microarray binding signal” value [3, 11] was 0.00568 ± 0.0013 and the “peptide microarray binding signal” value [3, 12] was 0.0686 ± 0.046. For the same binder, the “peptide microarray binding signal” value [4, 11] was 0.00584 ± 0.00057 and the “peptide microarray binding signal” value [4, 12] was 0.00582 ± 0.00014.

B5: H3 1-13 A R Tph K Q T A R Kme2 S T G G (peptide)
chain: ARTKQTARKSTGG
B5 was tested, and the “peptide microarray binding signal” value ([1]; peptide region: H3 1-13, peptide modifications: H3T3ph H3K9me2, binder concentration: 50 nM) was 0.0107 ± 0.00063, the “peptide microarray binding signal” value ([1]; peptide region: H3 1-13, peptide modifications: H3T3ph H3K9me2, binder concentration: 500 nM) was 0.0409 ± 0.02 and the “peptide microarray binding signal” value ([2]; peptide region: H3 1-13, peptide modifications: H3T3ph H3K9me2, binder concentration: 10 nM) was 0.0306 ± 0.0047. For the same binder, the “peptide microarray binding signal” value ([2]; peptide region: H3 1-13, peptide modifications: H3T3ph H3K9me2, binder concentration: 100 nM) was 0.0365 ± 0.018, the “peptide microarray binding signal” value [3, 13] was 0.0117 ± 0.0018 and the “peptide microarray binding signal” value [3, 14] was 0.0191 ± 0.0097. For the same binder, the “peptide microarray binding signal” value [4, 13] was 0.0295 ± 0.0016 and the “peptide microarray binding signal” value [4, 14] was 0.013 ± 0.0018.
